Compounds with a hit are over-represented: about 27% of the library has one in this group of screens.
CYP2C19 activ: activators of human cytochrome P450 2C19; P33261; recombinant CYP2C19, luciferin-H EGE luminescence; hits give high values; 0 = fully inhibited enzyme, 1 = untreated enzyme; activation factor at 5 µM; 96,000 tested, under 10 active;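 active means activation factor of at least 2 at 5 µM in the primary screen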;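 further: 0 = wells with 2.5 mM tranylcypromine and 1 = vehicle-only wells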
EphB4 antag: EphB4-ephrin-B2 interaction antagonism; actives 0.15% (n = 97,000); EphB4 LBD / TNYL-RAW-Alexa532 peptide, fluorescence polarization; P54760; inhibition, % at 7 µM;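 active means inhibition above the screen-wide mean inhibition plus 3 SD, cut at about 15% in these data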;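 further: 0% = DMSO wells and 100% = excess unlabeled TNYL-RAW peptide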
Target sequence (P54760 whole entry, looked up, the tested form may be a part): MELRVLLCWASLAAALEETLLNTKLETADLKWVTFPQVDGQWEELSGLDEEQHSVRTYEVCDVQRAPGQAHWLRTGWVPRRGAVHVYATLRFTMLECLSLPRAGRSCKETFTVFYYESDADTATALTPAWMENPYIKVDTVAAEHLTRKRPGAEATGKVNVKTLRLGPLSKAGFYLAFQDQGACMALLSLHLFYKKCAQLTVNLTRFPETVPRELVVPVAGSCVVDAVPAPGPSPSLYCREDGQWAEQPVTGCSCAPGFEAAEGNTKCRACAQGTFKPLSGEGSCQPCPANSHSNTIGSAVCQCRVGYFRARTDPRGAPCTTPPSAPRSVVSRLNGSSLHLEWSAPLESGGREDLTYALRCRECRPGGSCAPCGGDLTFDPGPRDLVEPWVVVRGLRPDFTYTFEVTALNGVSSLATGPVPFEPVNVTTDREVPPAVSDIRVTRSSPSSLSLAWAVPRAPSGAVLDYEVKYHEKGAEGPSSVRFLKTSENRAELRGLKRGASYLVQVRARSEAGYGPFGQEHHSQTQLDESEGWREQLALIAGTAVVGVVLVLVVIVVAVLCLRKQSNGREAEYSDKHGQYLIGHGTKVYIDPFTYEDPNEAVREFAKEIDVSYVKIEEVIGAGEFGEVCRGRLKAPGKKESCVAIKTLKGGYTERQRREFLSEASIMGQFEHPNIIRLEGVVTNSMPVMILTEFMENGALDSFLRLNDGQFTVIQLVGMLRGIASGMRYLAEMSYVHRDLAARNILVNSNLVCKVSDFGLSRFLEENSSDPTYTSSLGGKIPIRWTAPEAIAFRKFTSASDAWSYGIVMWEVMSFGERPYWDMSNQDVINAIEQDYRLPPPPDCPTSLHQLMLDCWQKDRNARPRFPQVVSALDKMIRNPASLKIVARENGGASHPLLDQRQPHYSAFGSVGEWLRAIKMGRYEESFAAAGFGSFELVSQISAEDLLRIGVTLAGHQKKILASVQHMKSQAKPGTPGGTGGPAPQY
CYP2C9 act: CYP2C9 (human) activation. P11712. recombinant CYP2C9, luciferin-H conversion, luminescence; hits give high values; factor 1 = untreated enzyme, 0 = blocked. activation factor at 5 µM. actives 1.4% (n = 96,000). AID 1024;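 active means activation factor of 2 or more for CYP2C9 at a 5 µM dose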;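 further: 0 = sulfaphenazole-blocked wells and 1 = vehicle-only wells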
CYP2C19 inhib: blocks human cytochrome P450 2C19. actives 21% (n = 96,000). CYP2C19 Supersomes, luciferin-H EGE luminescence, 30 min. inhibition, % at 5 µM. AID 778;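 active means CYP2C19 inhibition above a set limit at 5 µM in the primary screen, cut at about 50% in these data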;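 further: plate controls were negative control wells for no effect and 2.5 mM tranylcypromine positive control for full effect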
CYP2C9 inhib: blocks human cytochrome P450 2C9; CYP2C9 Supersomes, luciferin-H conversion, luminescence; actives 20% (n = 96,000); inhibition, % at 5 µM;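 active means blocking of liver enzyme CYP2C9 beyond about 50% at 5 µM, limit read from the data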
* hit, by the source's call.

What do the screens show for `Cc1cc(NC(=O)c2cc(-c3ccncc3)nc3c(C)cccc23)no1`?
CYP2C19 activ: 0.1; EphB4 antag: 5.2; CYP2C9 act: 0; CYP2C19 inhib: 90.1*; CYP2C9 inhib: 96.9*

Results for Cc1nc(NC(=O)CN(C)S(=O)(=O)c2ccc(Br)cc2)sc1C ?
CYP2C19 activ: 0.1; EphB4 antag: 3.4; CYP2C9 act: 0.3; CYP2C19 inhib: 94.1*; CYP2C9 inhib: 67.1*

Results for Cc1cc(NC(=O)CCC(=O)N(C2CC2)C2(C(=O)NC3CCCC3)CCC(C)CC2)no1 (stereo not drawn) ?
CYP2C19 activ: 0.4; EphB4 antag: 8.1; CYP2C9 act: 0.3; CYP2C19 inhib: 58.6*; CYP2C9 inhib: 71.2*

What do the screens show for `NC(=O)c1oc2ccc(Cl)cc2c1N`?
CYP2C19 activ: 1.1; EphB4 antag: -2.1; CYP2C9 act: 1.2; CYP2C19 inhib: -14.1; CYP2C9 inhib: -15.2

Results for Cn1cnnc1SC1CCCCC1NS(=O)(=O)c1ccccc1 (stereo not drawn) ?
CYP2C19 activ: 0.8; EphB4 antag: 3.6; CYP2C9 act: 0.9; CYP2C19 inhib: 18.5; CYP2C9 inhib: 13.8

Results for CC(C)(C)C(=O)CC1(O)C(=O)N(Cc2ccccc2)c2ccccc21 (stereo not drawn) ?
CYP2C19 activ: 0.3; EphB4 antag: -0.3; CYP2C9 act: 0.5; CYP2C19 inhib: 71.7*; CYP2C9 inhib: 54.5*

How did O=C(NNC(=S)NC(=O)c1cccnc1)c1ccc(Cl)cc1 do in these assays?
CYP2C19 activ: 1; EphB4 antag: 0.5; CYP2C9 act: 0.4; CYP2C19 inhib: 2.0; CYP2C9 inhib: 63.2*

Results for COc1ccc(NC(=O)C(C)Sc2ccccc2)cc1 (stereo not drawn) ?
CYP2C19 activ: 0.5; EphB4 antag: 1.3; CYP2C9 act: 0.4; CYP2C19 inhib: 50.6*; CYP2C9 inhib: 64.3*

How did Cc1nc(SCC(=O)NCc2ccco2)c2oc3ccccc3c2n1 do in these assays?
CYP2C19 activ: 0.1; EphB4 antag: 0.3; CYP2C9 act: 0.1; CYP2C19 inhib: 89.4*; CYP2C9 inhib: 89.2*

How did CC(=O)Nc1c(C(=O)N2CCCCCC2)cnn1-c1ccccc1 do in these assays?
CYP2C19 activ: 1; EphB4 antag: 1.3; CYP2C9 act: 1.1; CYP2C19 inhib: -3.7; CYP2C9 inhib: -9.8

How did O=C(CCCSc1nc(-c2ccco2)cc(C(F)(F)F)n1)NCc1cccs1 do in these assays?
CYP2C19 activ: 0.7; EphB4 antag: 2.3; CYP2C9 act: 0.2; CYP2C19 inhib: 25.5; CYP2C9 inhib: 79.5*

What do the screens show for `CC(=O)c1cc(F)c(N2CCN(C(=O)COc3ccccc3F)CC2)cc1C`?
EphB4 antag: 2.9

Results for CC1CC(=O)c2cnc(N)nc2C1 (stereo not drawn) ?
CYP2C19 activ: 1.1; EphB4 antag: -1.3; CYP2C9 act: 1.1; CYP2C19 inhib: -9.2; CYP2C9 inhib: -13.7

What do the screens show for `CCc1cc(-c2n[nH]c(=S)n2N)n(C)n1`?
CYP2C19 activ: 1; EphB4 antag: -11.2; CYP2C9 act: 0.9; CYP2C19 inhib: 4.9; CYP2C9 inhib: 6.7

What do the screens show for `COc1ccc(C2C(Oc3ccccc3C)C(=O)N2Cc2ccc(F)cc2)cc1OC` (stereo not drawn)?
CYP2C19 activ: 0.1; EphB4 antag: -8.1; CYP2C9 act: 0.2; CYP2C19 inhib: 90.2*; CYP2C9 inhib: 75.5*

How did CCC(=Nc1ccc(Cc2ccncc2)cc1)c1c(O)n(C)c(=O)n(C)c1=O do in these assays?
CYP2C19 activ: 0; EphB4 antag: 7.2; CYP2C9 act: 0.1; CYP2C19 inhib: 95.6*; CYP2C9 inhib: 91.7*

What do the screens show for `COc1ccc(-c2nc(CS(=O)CC(=O)N3CCCC3)c(C)o2)cc1` (stereo not drawn)?
CYP2C19 activ: 0.8; CYP2C9 act: 0.3; CYP2C19 inhib: 21.3; CYP2C9 inhib: 70.6*

What do the screens show for `Cc1cccc(NC(=O)c2cccs2)n1`?
CYP2C19 activ: 0.9; EphB4 antag: -5.9; CYP2C9 act: 1; CYP2C19 inhib: 10.5; CYP2C9 inhib: 2.7

How did C(=N\n1cnnc1)/c1cccn1-c1ccccc1 do in these assays?
CYP2C19 activ: 0.6; EphB4 antag: 2.0; CYP2C9 act: 0.8; CYP2C19 inhib: 37.3; CYP2C9 inhib: 16.2

How did COc1cccc(-c2cc(C(=O)Nc3ccc(OC)c(OC)c3)no2)c1 do in these assays?
CYP2C19 activ: 0.9; EphB4 antag: 0.0; CYP2C9 act: 1; CYP2C19 inhib: 7.2; CYP2C9 inhib: 0.5

How did CCN(CC)S(=O)(=O)c1ccc2oc(C(=O)NC(C)C)c(C)c2c1 do in these assays?
CYP2C19 activ: 1; CYP2C9 act: 0.7; CYP2C19 inhib: -2.5; CYP2C9 inhib: 26.0

Screens: PubChem BioAssay, several laboratories
